14 compounds from PubChem BioAssay (NCI) can be followed below.

The experiment in a line: NCI Yeast Anticancer Drug Screen. Data for the mec2-1 strain (AID 157). Conditions: S. cerevisiae mec2-1 strain, hits give high values. As for the experimental part:
Growth inhibition of yeast strains with defined genetic alterations is measured as a screen for potential anti-cancer activity. Selected strains with alterations in DNA damage repair or cell cycle control were exposed to compounds and growth inhibition was measured relative to vehicle treated controls. The strain used in this assay is mec2-1

Setting [1] is: at 5.0 µM (retest, dose inferred, filed as 0.5).
Where [2] appears, read: at 50.0 µM (retest, dose inferred, filed as 5.0).

Compounds without any hit were thinned out: in the full panel of roughly 79,000, 15% have a hit. Unmarked numbers belong to inactive results. The source made the active and inactive calls. Rule as the data show it: active = growth inhibition above about 70%; inactive = the rest.

In the case of `N#C/C(=C/c1cc(I)cc(I)c1O)C(N)=O`, the growth inhibition is, setting by setting: under setting [1], 39%; under setting [2], 92% (active); (at 50.0 µM) 58.6%.
On the same counts, the results for `Cn1c2nc(-[n+]3ccc(-c4ccccc4)cc3)nc-2c([O-])n(C)c1=O` are -3%, 8% and 2.95%.
On the same counts, the results for `COc1ccc(/C=C2/C(=O)ON=C2C)cc1OC` are -14%, 48% and 85.5% (active).
The matching figures for `CCCCCCCCCCCC[N+](C)(C)C` (tested in a mixture with another compound): 5%, 99% (active) and 93.8% (active).
Regarding `CC/C(=N\O)c1ccc2cc(Br)c3ccccc3c2c1`, the growth inhibition under setting [1] was -2%, the growth inhibition under setting [2] was 89% (active) and the growth inhibition (at 50.0 µM) is 98.9% (active).
Turning to `CCCCCCCCCCCCC1N=C(N)N2CCCC2=C1C(=O)OC` (configuration not stated), the growth inhibition is 99% (active) under setting [1], 99% (active) under setting [2] and 91.5% (active) (at 50.0 µM).
Regarding `Cn1c(-c2ccccc2)c(CCNC(=O)C2CCC2)c2ccccc21`, the growth inhibition under setting [1] is 14%, the growth inhibition under setting [2] is 14% and the growth inhibition (at 50.0 µM) is 86% (active).
With `CCSc1nc2ccc(N3C(=O)C=CC3=O)cc2s1`, the growth inhibition is, setting by setting: under setting [1], 93% (active); under setting [2], 100% (active); (at 50.0 µM) 99.6% (active).
On the same counts, the results for `CCOc1ccccc1C(=O)Nc1cc(C)nn1-c1ccccc1` are 7%, 4% and 99.2% (active).
Regarding `Cc1ccc(/[N+]([O-])=C/c2ccccc2)cc1`, the growth inhibition reads like this: under setting [1], 4%; under setting [2], -17%; (at 50.0 µM) 99.2% (active).
The matching figures for `O=C(O)/C=C\c1cc2ccccc2c2ccccc12`: -11%, 99% (active) and 98.8% (active).
`Nc1ccc(O)c2c1C(=O)c1ccccc1C2O` (configuration not stated): the growth inhibition under setting [1] was 4%, the growth inhibition under setting [2] was 95% (active) and the growth inhibition (at 50.0 µM) was 78.9% (active).
On the same counts, the results for `CCCCCCCCCCCC#CCCCCC(=O)O` are 95% (active), 97% (active) and 62.5%.
Regarding `CC(C(=O)NN)C(O)C(C)(C)O` (configuration not stated), the growth inhibition by setting is: under setting [1], -5%; under setting [2], -10%; (at 50.0 µM) 3.8%.
